# From PubChem BioAssay
# The source made the active and inactive calls. Unless noted, how the calls were made is not given here.
# Legend:
# [1] = compounds binding Alexa647 anti-His antibody – biochemical, small-molecule microarray, 635 nm fluorescence, artefact control for SMM control protein annotation, primary screen (AID 1128); settings: higher = more signal;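 further: score merges feature fluorescence with signal-to-noise for each printed compound spot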
# [2] = tested on: Human papillomavirus type 1a E7 protein (residues 1-88); test: HPV1a E7 small-molecule binders, primary screen, biochemical, small-molecule microarray, residues 1-88, 635 nm (AID 1129); settings: small-molecule microarray binding, fluorescence 635 nm; higher = more signal
# [3] = target: Focal adhesion kinase 1 (Homo sapiens) (UniProt Q05397); test: PTK2 protein binding on printed compound slides – biochemical, small-molecule microarray, 635/667 nm fluorescence, BSA, DTT, primary screen (AID 1130); settings: 635 nm fluorescence, higher = more signal;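 further: composite of spot emission at 667 nm and signal to noise over triplicate slides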
# Focal adhesion kinase 1 (Homo sapiens), sequence (Q05397 whole entry, looked up): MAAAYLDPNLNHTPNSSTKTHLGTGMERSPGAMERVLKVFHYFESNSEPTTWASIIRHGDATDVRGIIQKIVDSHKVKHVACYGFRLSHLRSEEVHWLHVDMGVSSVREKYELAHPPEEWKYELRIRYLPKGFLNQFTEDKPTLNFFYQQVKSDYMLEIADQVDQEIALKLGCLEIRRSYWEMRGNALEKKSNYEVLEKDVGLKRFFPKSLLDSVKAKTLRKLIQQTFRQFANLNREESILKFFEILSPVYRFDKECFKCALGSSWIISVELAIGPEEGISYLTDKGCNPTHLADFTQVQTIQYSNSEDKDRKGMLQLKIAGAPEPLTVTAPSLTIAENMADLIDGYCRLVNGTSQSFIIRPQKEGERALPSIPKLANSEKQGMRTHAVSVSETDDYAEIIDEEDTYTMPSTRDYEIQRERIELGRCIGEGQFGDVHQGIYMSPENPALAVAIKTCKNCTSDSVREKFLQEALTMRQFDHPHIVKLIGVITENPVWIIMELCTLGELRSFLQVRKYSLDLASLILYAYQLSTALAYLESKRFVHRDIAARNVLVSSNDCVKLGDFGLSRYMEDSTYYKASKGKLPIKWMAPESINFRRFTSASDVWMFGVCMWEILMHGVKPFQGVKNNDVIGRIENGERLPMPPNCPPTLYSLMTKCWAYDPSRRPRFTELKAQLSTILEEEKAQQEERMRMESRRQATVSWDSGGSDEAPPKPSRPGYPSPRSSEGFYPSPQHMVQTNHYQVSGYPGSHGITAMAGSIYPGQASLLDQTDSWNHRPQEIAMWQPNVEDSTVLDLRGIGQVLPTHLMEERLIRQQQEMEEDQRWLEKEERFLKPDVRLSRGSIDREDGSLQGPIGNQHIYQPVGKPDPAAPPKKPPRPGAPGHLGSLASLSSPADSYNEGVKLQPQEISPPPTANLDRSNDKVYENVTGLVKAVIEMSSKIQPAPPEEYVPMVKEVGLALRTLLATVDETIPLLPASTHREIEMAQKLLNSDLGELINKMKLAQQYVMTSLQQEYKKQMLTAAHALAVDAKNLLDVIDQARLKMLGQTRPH
# [4] = tested on: Fibrinogen (Alexa647-labelled); test: Alexa647-fibrinogen binding to printed small molecules – biochemical, small-molecule microarray, 635/667 nm fluorescence, artefact control for SMM control-protein annotation, profiling panel (AID 1131); settings: fibrinogen-A647 binding fluorescence, higher = more signal;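 further: z-score merges 667 nm fluorescence with per-spot signal-to-noise over triplicate slides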
# [5] = target: Follistatin (Homo sapiens) (UniProt P19883); test: FST protein binding to printed compounds – biochemical, small-molecule microarray, 635/667 nm fluorescence, primary screen (AID 1132); settings: 635 nm fluorescence, higher = more signal
# Follistatin (Homo sapiens), sequence (P19883 whole entry, looked up): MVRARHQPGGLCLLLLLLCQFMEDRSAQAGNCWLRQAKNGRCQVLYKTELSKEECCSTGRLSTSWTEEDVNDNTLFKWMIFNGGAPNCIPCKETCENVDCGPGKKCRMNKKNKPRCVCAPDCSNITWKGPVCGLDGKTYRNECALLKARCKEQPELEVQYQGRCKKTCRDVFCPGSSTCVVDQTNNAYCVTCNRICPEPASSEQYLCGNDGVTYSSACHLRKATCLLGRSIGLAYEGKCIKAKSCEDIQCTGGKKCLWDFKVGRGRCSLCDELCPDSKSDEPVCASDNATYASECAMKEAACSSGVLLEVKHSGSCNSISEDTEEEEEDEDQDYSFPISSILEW
# [6] = target: Fibroblast growth factor 2 (Homo sapiens) (UniProt P09038); test: basic fibroblast growth factor binding to printed compounds – biochemical, small-molecule microarray, 635/667 nm fluorescence, primary screen (AID 1133); settings: FGF2, fluorescence 635/667, higher = more signal
# Fibroblast growth factor 2 (Homo sapiens), sequence (P09038 whole entry, looked up): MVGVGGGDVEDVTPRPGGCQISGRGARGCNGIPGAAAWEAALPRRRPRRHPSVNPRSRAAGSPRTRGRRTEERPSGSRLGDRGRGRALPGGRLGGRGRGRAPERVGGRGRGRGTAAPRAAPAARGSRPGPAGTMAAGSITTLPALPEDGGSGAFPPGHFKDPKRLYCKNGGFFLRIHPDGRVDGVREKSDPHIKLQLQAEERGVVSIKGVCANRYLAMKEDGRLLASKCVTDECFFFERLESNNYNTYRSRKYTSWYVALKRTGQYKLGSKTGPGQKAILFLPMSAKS
# [7] = JC-1 mitochondrial potential readout, lung cancer cells – cell-based, A549, JC-1 fluorescence, basal, 24 h, 100 nL, profiling panel (AID 1138); settings: higher = more signal;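 further: A549 lung adenocarcinoma cells under basal conditions with no added stimulus; test concentration not given here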
# Lefty1 = Lefty1 protein binding to printed compounds – biochemical, small-molecule microarray, 635/667 nm fluorescence, primary screen (AID 1139); settings: fluorescence 635/667, higher = more signal
# [8] = tested on: wheat germ agglutinin (Triticum aestivum), Alexa647-labelled; test: Alexa647-WGA lectin binding to printed small molecules – biochemical, small-molecule microarray, 635/667 nm fluorescence, artefact control for SMM control-protein annotation, profiling panel (AID 1140); settings: WGA-A647 binding, 635 nm fluorescence, higher = more signal;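 further: score merges 667 nm feature emission with signal to noise over triplicate slides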
# [9] = target: Luciferin 4-monooxygenase (Photinus pyralis) (UniProt P08659); test: inhibition of purified Photinus pyralis luciferase – biochemical, luminescence, purified enzyme, 2006 set, primary screen (AID 1141); settings: purified firefly luciferase, SteadyGlo luminescence, 30 min; higher = more signal, called active from +8 up or from −8 down;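 further: cell-free assay with purified firefly luciferase at 100 ng per well in PBS; test concentration not given here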
# Luciferin 4-monooxygenase (Photinus pyralis), sequence (P08659 whole entry, looked up): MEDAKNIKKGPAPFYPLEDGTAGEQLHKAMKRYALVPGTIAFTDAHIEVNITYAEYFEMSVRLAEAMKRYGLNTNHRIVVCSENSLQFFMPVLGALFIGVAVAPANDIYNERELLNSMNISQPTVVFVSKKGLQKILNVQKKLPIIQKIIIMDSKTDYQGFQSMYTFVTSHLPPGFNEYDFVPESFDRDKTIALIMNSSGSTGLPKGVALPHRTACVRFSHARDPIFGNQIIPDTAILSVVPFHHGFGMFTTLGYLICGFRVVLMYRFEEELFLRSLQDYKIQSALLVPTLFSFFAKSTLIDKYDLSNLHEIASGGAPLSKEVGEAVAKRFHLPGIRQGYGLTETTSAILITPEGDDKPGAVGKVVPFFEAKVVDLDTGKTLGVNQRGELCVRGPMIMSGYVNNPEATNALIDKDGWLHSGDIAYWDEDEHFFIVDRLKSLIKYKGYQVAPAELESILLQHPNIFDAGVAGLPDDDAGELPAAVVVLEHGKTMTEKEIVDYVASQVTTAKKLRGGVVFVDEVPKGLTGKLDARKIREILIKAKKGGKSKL
# [10] = tested on: Wnt5a (protein binding on small-molecule microarray); test: small molecules binding Wnt5a protein – biophysical, small-molecule microarray, 635/667 nm fluorescence, primary screen (AID 1142); settings: 635 nm fluorescence, higher = more signal;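 further: fluorescence read at 667 nm with signal to noise per printed feature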
# [11] = ATP-based viability of Huh7 replicon cells – cell-based, CellTiter-Glo luminescence, basal, 48 h, cytotoxicity control for HCV replication inhibitor project, primary screen (AID 1143); settings: higher = more signal, called active from +8 up or from −8 down;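 further: Huh7 hepatoma cells carrying a hepatitis C replication reporter with no stimulus; test concentration not given here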
# [12] = Pseudomonas biofilm growth suppression – PAO1 strain, BacTiter-Glo luminescence, LB-PBS, primary screen (AID 1144); settings: P. aeruginosa PAO1 biofilm, 12 h, higher = more signal
# [13] = basal CRE-LacZ reporter activity in PC12 – cell-based, unstimulated, primary screen (AID 1145); settings: no forskolin, luminescence, 4.5 h, higher = more signal, called active from +8 up or from −8 down
# [14] = forskolin-driven CRE-LacZ activity in PC12 – cell-based, CRE-LacZ reporter, forskolin-stimulated, primary screen (AID 1146); settings: luminescence, 4.5 h, higher = more signal, called active from +8 up or from −8 down;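 further: PC12 cells with 6xCRE LacZ reporter stimulated by forskolin 10 µM; beta-galactosidase reporter signal reflecting CREB driven transcription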
# [15] = target: Streptavidin (Streptomyces avidinii) (UniProt P22629); test: compounds binding control protein streptavidin – biophysical, small-molecule microarray, 635/667 nm fluorescence, artefact control for SMM compound annotation, primary screen (AID 1147); settings: higher = more signal;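 further: signal reflects streptavidin binding to arrayed compounds as a control protein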
# Streptavidin (Streptomyces avidinii), sequence (P22629 whole entry, looked up): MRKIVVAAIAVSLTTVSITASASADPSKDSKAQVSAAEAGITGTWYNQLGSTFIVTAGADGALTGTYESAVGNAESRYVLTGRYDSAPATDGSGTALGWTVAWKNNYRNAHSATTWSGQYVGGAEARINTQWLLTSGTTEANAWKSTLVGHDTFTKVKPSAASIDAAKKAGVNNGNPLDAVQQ
# [16] = probe aInhba binding on compound microarray – biochemical, small-molecule microarray, 635/667 nm fluorescence, primary screen (AID 1148); settings: higher = more signal;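 further: score merges 667nm spot fluorescence with signal-to-noise for antibody binding to printed compounds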
# Torsin-1A (Homo sapiens) [17] = target: Torsin-1A (Homo sapiens) (UniProt O14656); test: TOR1A wild-type binding on microarray – cell lysate, small-molecule microarray, lysate, 635/667 nm, primary screen (AID 1149); settings: COS7 hTOR1A-WT lysate, 635 nm fluorescence, higher = more signal
# Torsin-1A (Homo sapiens), sequence (O14656 whole entry, looked up): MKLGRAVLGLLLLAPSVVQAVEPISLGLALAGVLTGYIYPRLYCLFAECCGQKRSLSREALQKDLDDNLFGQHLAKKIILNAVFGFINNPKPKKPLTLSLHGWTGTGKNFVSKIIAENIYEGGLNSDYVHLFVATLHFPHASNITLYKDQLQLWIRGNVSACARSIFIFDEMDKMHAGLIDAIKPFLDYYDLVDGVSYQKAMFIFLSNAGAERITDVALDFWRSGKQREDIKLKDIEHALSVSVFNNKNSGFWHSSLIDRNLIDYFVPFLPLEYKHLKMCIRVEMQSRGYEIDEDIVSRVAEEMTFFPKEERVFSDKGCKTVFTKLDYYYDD
# Torsin-1A (Homo sapiens) [18] = target: Torsin-1A (Homo sapiens) (UniProt O14656); test: torsin A mutant lysate binding on microarrays – cell lysate, small-molecule microarray, COS7 lysate, 635/667 nm fluorescence, primary screen (AID 1150); settings: COS7 hTOR1A mutant lysate, 635 nm fluorescence, higher = more signal;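 further: score pools 667 nm emission and signal to noise measuring lysate protein binding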
# [19] = tested on: Sonic hedgehog protein (Shh); test: Sonic hedgehog microarray binding compounds – biochemical, small-molecule microarray, 635/667 nm fluorescence, primary screen (AID 1151); settings: 635 nm fluorescence, higher = more signal;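 further: Shh protein binding to compounds spotted on small-molecule microarray slides; score combines spot fluorescence intensity with signal-to-noise across triplicate slides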
Compound,composite z-score [1],composite z-score [2],composite z-score [3],composite z-score [4],composite z-score [5],composite z-score [6],z-score [7],composite z-score (Lefty1),composite z-score [8],z-score [9],composite z-score [10],z-score [11],z-score [12],z-score [13],z-score [14],composite z-score [15],composite z-score [16],composite z-score (Torsin-1A (Homo sapiens) [17]),composite z-score (Torsin-1A (Homo sapiens) [18]),composite z-score [19]
COc1ccc([Si](C)(C)[C@H]2[C@H](CC(=O)N3CCC[C@H]3CO)O[C@@]3(C(=O)N(Cc4ccc(N5CCOC5=O)cc4)c4ccccc43)[C@@H]2C)cc1,2.43,1.18,0.395,0.692,1.34,1.56,2.59,1.16,0.697,0.31 (inactive),0.434,-2.09 (inactive),0.11 (inactive),0.702 (inactive),-0.101 (inactive),-0.0564,0.235,0.702,0.64,2.05
CCCC[C@@H](O)C1=C(COC)C[C@H]2C(=O)N(Cc3ccccc3)C(=O)[C@H]2[C@H]1CO,0.708,0.33,-0.285,0.98,0.855,1.33,0.699,0.697,1.13,-0.903 (inactive),0.0314,-0.168 (inactive),0.102 (inactive),0.216 (inactive),-0.566 (inactive),-0.0045,-0.204,0.707,0.69,1.02
COC(=O)[C@@H]1N=C(c2ccc(OCCCO)cc2)O[C@@H]1C,0.217,0.0927,0.517,-0.323,1.17,0.936,0.669,0.516,-0.257,-13.8 (active),0.186,0.0511 (inactive),-0.123 (inactive),-0.31 (inactive),0.421 (inactive),-0.69,0.0225,0.0429,-0.425,0.369
NCCCCCNC(=O)[C@H]1C[C@H]2C(=O)N3CCC[C@H]3C(=O)N2[C@H]1c1cccc(OCCO)c1,3.3,0.987,0.0204,0.83,0.208,-0.146,-0.705,-0.285,1.29,-0.165 (inactive),0.444,-0.0422 (inactive),0.294 (inactive),0.143 (inactive),-0.0024 (inactive),0.812,0.0792,1.05,0.264,0.148
CCCCCCCCCCC(O)C1C=CC2C(=O)N(c3ccccc3)C(=O)C2N1Nc1ccc(C#N)cc1 (stereo not given),-0.0221,1.18,0.464,0.989,0.652,0.429,3.49,0.0328,1.13,0.675 (inactive),0.525,-3.71 (inactive),-0.209 (inactive),-0.519 (inactive),0.407 (inactive),1.66,0.215,0.225,0.646,0.314
COc1cc2c(cc1O)C(C1CC1)N(Cc1cccc(OC(F)(F)F)c1)CC2 (stereo not given),-0.144,-0.922,-0.662,-1.03,0.167,0.357,-1.46,-0.255,-0.181,0.187 (inactive),0.0616,-3.88 (inactive),0.73 (inactive),-0.581 (inactive),0.0388 (inactive),-0.41,-0.285,-0.0876,0.315,0.908
CC(CO)N1C(=O)[C@]2(C)C3C(=O)OCCC/C=C\[C@H]3OC23C=CCN(c2ccc(Cl)cc2)C(=O)[C@@H]13 (stereo not given in full),-0.263,-0.48,1.53,-0.316,-0.568,-0.85,0.444,-0.506,-0.335,-0.53 (inactive),-0.313,0.612 (inactive),-1.53 (inactive),0.187 (inactive),-0.592 (inactive),-0.741,-0.316,-0.775,-0.734,0.0223
NC(=O)[C@H]1[C@@H]2C(=O)O[C@@H](c3ccccc3)[C@@H](c3ccccc3)N2[C@@H](c2ccc(OCCO)cc2)[C@]12C(=O)Nc1ccc(C#CCCO)cc12,0.92,1.18,0.798,0.746,1.13,0.35,-0.262,0.551,0.9,-1.05 (inactive),0.262,-0.532 (inactive),-0.311 (inactive),-0.465 (inactive),0.776 (inactive),0.617,0.136,0.579,0.331,0.177
COc1ccc(CCNC(=O)[C@@H]2c3ccccc3C(=O)N(C3CCCCC3)[C@H]2c2ccc(CO)cc2)cc1,1.01,0.883,1.19,0.144,0.441,1.74,-0.263,-0.359,0.771,-0.323 (inactive),0.378,-2.93 (inactive),-0.0661 (inactive),-0.295 (inactive),-0.582 (inactive),-0.11,-0.0087,-0.78,0.767,-0.0203
CC(C)N1C(=O)C[C@@](C(=O)NC2CC2)(c2ccc([N+](=O)[O-])cc2)[C@H]1c1ccc(CO)cc1,1.7,-0.0823,0.403,-0.793,0.323,0.362,-0.544,-1.11,-0.545,-0.254 (inactive),-0.0471,-4.5 (inactive),-0.0956 (inactive),1.82 (inactive),-0.673 (inactive),-0.677,-0.252,-1.39,1.4,-0.161
